In all, about 69,000 compounds went through this assay and about 8,600 (12%) showed an effect of 50% or more. This is one part of a sample in which strong results are shown more often than they occur.
What follows are compounds tested on Plasmodium berghei (assay: Screen against P. berghei liver stage (PbLuc), transformed with Luciferase, at 10uM). Conditions: tested at 10 uM.
Assay type: functional, HepG2
Work on `CC(C)Nc1nc2c(s1)C(=O)CN(C(=O)NCc1ccccc1)C2` yielded an INHIBITION of 73.8%. With `O=C1NC2(CCN(Cc3ccc(F)cc3)CC2)CC1c1ccncc1` (stereo not drawn) the INHIBITION was 35.4%. Work on `CC(Cc1ccccc1F)NC(=O)CCC1=NC(=C2N=CN=N2)NO1` (stereo not drawn) yielded an INHIBITION of 60.4%. Work on `O=C(CO)N1CCC(CCc2ccnc(Nc3cnccn3)c2)CC1` yielded an INHIBITION of 36%. In the case of `Cc1cc(=O)[nH]c(-n2nc(C)c(CCC(=O)Nc3nc(C)cs3)c2C)n1`, the INHIBITION is reported as 68.2%. `O=S(=O)(c1cccs1)N1CC[C@@H](O)[C@@H]1Cc1ccncc1` was tested, and the INHIBITION was 71.9%. `COc1ccc(-n2cc3[nH]c(=O)[nH]n3c2=O)cc1` showed an INHIBITION of 3.68%. `CC1CCN(C(=O)CSc2nc3c(cnn3CCO)c(=O)[nH]2)CC1` was tested, and the INHIBITION was 38.6%. With `CCOc1ccccc1N1CCN(C(=O)c2cc[nH]n2)CC1` the INHIBITION was 44.1%. `CCCNC(c1cccnc1)c1ccc(F)cc1F` (stereo not drawn) gave an INHIBITION of 12.9%. With `Cc1nn(C)c(C)c1CNCc1ccc(N2CCOCC2)nc1` the INHIBITION was 32.8%. Work on `Cc1csc(CNCC(C)c2nc3ccccc3o2)n1` (stereo not drawn) yielded an INHIBITION of 48.3%. `CCC(Oc1ccccc1)c1nn2c(CN(CC)CC)nnc2s1` (stereo not drawn) showed an INHIBITION of -31.7%. `O=c1cc(N2CCNCC2)cnn1CCCn1cccn1` gave an INHIBITION of 49.9%. Work on `COc1ccc(NC(=O)N2CCCC2c2ccco2)c(OC)c1` (stereo not drawn) yielded an INHIBITION of 41.5%. Work on `CC(=O)Nc1nc(-c2ccccc2)c[nH]1` yielded an INHIBITION of 58.1%. With `Cc1cc(CN2CCCC2c2c(C)nn(C)c2Cl)on1` (stereo not drawn) the INHIBITION was 47%. `Cc1cn2nc(N3CCn4c(nnc4C(C)C)C3)sc2n1` gave an INHIBITION of 7.81%. `CC(C)c1nc(O)c2nnn(C[C@H]3CCCN(Cc4ccsc4)C3)c2n1` showed an INHIBITION of 32.3%. In the case of `CCCNC(=O)C1CCN(CC(O)c2ccccc2)CC1` (stereo not drawn), the INHIBITION is reported as 30%. For `CCOC[C@]12COC[C@H]1CN(Cc1ccc3c(c1)OCO3)C2`, the INHIBITION was 38.5%. In the case of `Cc1cc(C)n(CCN2CCOC(CNc3cccnn3)C2)n1` (stereo not drawn), the INHIBITION is reported as -39.7%. `CCc1ncc(C(=O)N2CCC(O)(CN3CCOCC3)C(C)(C)C2)cn1` (stereo not drawn) showed an INHIBITION of 10.9%. For `CCn1cc(CN(C)S(=O)(=O)c2ccc(C(C)C)cc2)cn1`, the INHIBITION was 26.7%. `Cc1ccc(S(C)(=O)=O)cc1C(=O)N1CCCC(n2cncn2)C1` (stereo not drawn) gave an INHIBITION of -12.1%. `Cc1nc[nH]c1C(=O)N1CCCC2(CN(C)C(=O)O2)C1` (stereo not drawn) was tested, and the INHIBITION was 3.69%. `Cn1nnc2c1C(COCC1CC1)CN(C(=O)[C@H]1CCCO1)C2` (stereo partly drawn) showed an INHIBITION of 68.9%. In the case of `Cc1ccc2c(c1)c(Sc1ccccc1)c(CC(=O)O)n2C`, the INHIBITION is reported as 12.8%. For `CCc1ccc(NC(=O)N2Cc3c(CN(C)C)nn(C)c3C2)cc1`, the INHIBITION was 33%. Work on `Cc1cccc(=O)n1CCC(=O)N1CC[C@@](O)(C2CCC2)[C@H](C)C1` yielded an INHIBITION of 47.6%. Work on `O=C(NC1CC1)[C@H]1C[C@H]2OCC[C@H]2N(Cc2ccc(F)cc2)C1` yielded an INHIBITION of -15.3%. With `CC(=O)NC[C@]1(O)CCN(C(=O)c2ccc3c(c2)CCC3)C[C@H]1O` the INHIBITION was 14.5%. For `O=C(NCCc1ccccn1)Nc1cc(C(F)(F)F)c[nH]c1=O`, the INHIBITION was 1.62%. `O=C1Nc2ccccc2CNC12CCN(CC1CC1)CC2` gave an INHIBITION of 20.1%. Work on `CNC(=O)C1Cc2ccccc2CN1C(=O)CC(C)C` (stereo not drawn) yielded an INHIBITION of -47%. With `CC(C(=O)N1CCN(C)CC1)n1cc(Br)cn1` (stereo not drawn) the INHIBITION was 21.7%. `Cc1noc(CN(C)Cc2cnc(N3CCOCC3)nc2)n1` gave an INHIBITION of 20.1%. With `c1ccc(-c2cnn3cc(CN4CCC5(CCO5)CC4)cnc23)cc1` the INHIBITION was 87.4%. With `Cc1cc(S(=O)(=O)N(C)CC(N)=O)ccc1Br` the INHIBITION was 34.6%. With `CC(C)(C)Nc1c(C2CCCN(C(=O)C3CC3)C2)nc2ccccn12` (stereo not drawn) the INHIBITION was 14.05%. `COc1cccc(CC(=O)N2CCC(c3ccn4nccc4n3)CC2)c1` gave an INHIBITION of 23.9%. Work on `CNc1cncc(C2CCCN2c2cc(C)ncn2)n1` (stereo not drawn) yielded an INHIBITION of 52%. In the case of `Cc1ccc(CN2CCC3(CC2)CCN(Cc2ccoc2)CC3)cc1`, the INHIBITION is reported as -34.6%. Work on `CN1CCC(NC(=O)Nc2ccc(Cl)c(F)c2)C1=O` (stereo not drawn) yielded an INHIBITION of -6.39%. `Cc1n[nH]c(C)c1CCC(=O)NCC1CCOc2ccccc2C1` (stereo not drawn) showed an INHIBITION of 49.9%. In the case of `O=C(CCn1cccn1)NCC(c1cccs1)N1CCCC1` (stereo not drawn), the INHIBITION is reported as 66.9%. For `COC1COC2(CCN(C(=O)c3ncccn3)CC2)C1` (stereo not drawn), the INHIBITION was 37.8%. For `COc1cccc(NC(=O)NCC2CCCN(C3CCOCC3)C2)c1` (stereo not drawn), the INHIBITION was 58.8%. For `O=C(c1ccc(Cl)cc1)N1CCn2c(nn(-c3ccc(Cl)cc3)c2=O)C1`, the INHIBITION was 35%. Work on `O=C(C[C@@H]1COC[C@H]2CN(C(=O)c3ccccn3)C[C@@H]12)N1CCCC1` yielded an INHIBITION of 6.72%. Work on `CN(C)S(=O)(=O)N1C[C@H](Oc2cccnc2)[C@H]2OCCC[C@H]21` yielded an INHIBITION of 14.2%. `CCC1CCCN(C(=O)NCc2cccnc2-n2cccn2)C1` (stereo not drawn) gave an INHIBITION of 33.8%. Work on `CN(Cc1noc(C2CC2)n1)C1CCN(CCn2cc(C#N)cn2)C1` (stereo not drawn) yielded an INHIBITION of 37.4%.
